According to ChEMBL document CHEMBL3988442, “University of Dundee, Small-Polar-MMV Screening Library” (2021):
About 420 (0.61%) of roughly 69,000 compounds showed an effect of 50% or more. Shown is part of a subset that was picked to be rich in strong results.

Molecular target: T1, Histidine--tRNA ligase (Leishmania infantum) (UniProt A4I591)
T1 sequence (whole entry): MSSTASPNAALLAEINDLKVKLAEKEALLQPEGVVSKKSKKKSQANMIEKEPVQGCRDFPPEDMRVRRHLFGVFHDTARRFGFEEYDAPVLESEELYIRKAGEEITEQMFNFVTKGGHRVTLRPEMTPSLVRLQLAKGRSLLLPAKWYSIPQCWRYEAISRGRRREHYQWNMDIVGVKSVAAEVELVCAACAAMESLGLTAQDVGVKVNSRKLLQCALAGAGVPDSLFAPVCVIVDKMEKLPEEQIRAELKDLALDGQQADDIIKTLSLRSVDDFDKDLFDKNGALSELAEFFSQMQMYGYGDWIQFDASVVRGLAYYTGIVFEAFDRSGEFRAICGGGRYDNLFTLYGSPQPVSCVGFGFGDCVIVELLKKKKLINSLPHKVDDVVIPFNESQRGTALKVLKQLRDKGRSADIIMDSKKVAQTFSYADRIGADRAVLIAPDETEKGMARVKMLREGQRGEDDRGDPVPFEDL
Experiment: Leishmania infantum Histidine tRNA synthetase (LdHisRS)
Assay type: functional
Set-up: scale not given: in the data most compounds retested in dose-response had high values
Settings: 30 µM

Row | Compound | Percent Effect
1 | Cc1ccc(C(=O)N2C[C@H]3CCC[C@@]3(COc3ccccn3)C2)nc1 | 16.4%
2 | COc1cc(N2C[C@@H]3COC[C@]3(COCc3ccccn3)C2)ncn1 | 13.8%
3 | Cc1noc(C)c1CN1CCc2nn(C(C)C)c(=O)cc2C1 | 53%
4 | COc1ccc(NCc2ccccc2N2CCN(C(C)=O)CC2)cn1 | 24.7%
5 | CCn1cc(CNc2ccc(F)c(F)c2)cn1 | 3.54%
6 | Cc1nccn1-c1ccc(NS(=O)(=O)c2cnn(C)c2)cn1 | 31.3%
7 | Cc1noc([C@@H]2C[C@H]3CN(CC4CCOCC4)C[C@H]3O2)n1 | 10.5%
8 | CCOc1ccc(C(=O)N(CCOC)Cc2c(C)nn(CC)c2C)o1 | 63.3%
9 | CC(C)c1ccccc1NC(=O)N1C[C@@H]2CC[C@H](C1)N(C)C2=O | 11.8%
10 | O=C(c1ccccn1)N1CC[C@H]2[C@H]1CCN2S(=O)(=O)C1CC1 | 14%
11 | Cc1ccc(-n2cc(CN3CCN(C)[C@@H]4CS(=O)(=O)C[C@@H]43)cn2)cc1 | 11.4%
12 | Cc1nnc(N2CCc3cncnc3C2)c(C#N)c1C | 65.3%
13 | CC(C)=CCN1C[C@H]2CC[C@@H]1CN(C(=O)CCc1n[nH]c(C)n1)C2 | -42.5%
14 | COc1ccc(C(C)=O)cc1CN1CCn2cccc2C1C (centres undefined) | 52.7%
15 | COc1ccc(CN2C[C@@H]3OCCN(CCN4CCCC4)[C@@H]3C2)cc1 | 0.917%
16 | Cc1n[nH]c(C)c1-c1cc(-c2ccc[nH]2)nc(N)c1C#N | 27.5%
17 | CN1[C@H](Cn2cncn2)C[C@@H]2CN(C3CCOCC3)CC[C@@H]21 | 20%

Row | Compound | Percent Effect
18 | CCNC(=O)N1CC[C@H]2CC(=O)N(CC(N)=O)CC[C@H]2C1 | 11.1%
19 | CC(C)(C)n1ncc2c1NC(=O)CC2c1ccc(C(=O)O)cc1 (centres undefined) | 26%
20 | CN(C)S(=O)(=O)N1CC[C@]2(O)CCN(c3nccs3)C[C@@H]2C1 | 20%
21 | CCCC(O)CNc1cncc(Br)c1 (centres undefined) | 95.9%
22 | CC(C)N1C[C@@H]2OCC(=O)N(Cc3ccccc3)[C@@H]2C1 | 8.11%
23 | Cc1nc(O)cc(CCNC(=O)CC[C@@H]2CCCN3CCCC[C@H]23)n1 | 5.38%
24 | O=C(NCC1CCCO1)c1nc2c(s1)CCCN2CC1CC1 (centres undefined) | 29.2%
25 | Cc1nc(CO[C@H]2CN(C(=O)c3cnoc3C)[C@@H]3COC[C@H]23)cs1 | 10%
26 | Cn1ccc2c(-c3cc(N4CCCCC4)ncn3)ccnc21 | 54.8%
27 | Cc1cnccc1N1CCCN(C(=O)CCCn2ccnc2C)CC1 | 12.9%
28 | COc1ccccc1C1(CNCc2cccc(C#N)c2)CCOCC1 | 49.5%
29 | CC(=O)N1CCN(C(=O)Nc2ccc(Cl)cc2)[C@H]2CS(=O)(=O)C[C@H]21 | 8.2%
30 | NC(=O)c1cnc2n1CCN(C(=O)c1cccc(Cn3cccn3)c1)C2 | 12.6%
31 | O=C1CC(c2ccccc2F)c2c(n3ccsc3nc2=O)N1 (centres undefined) | 11.7%
32 | Cn1cc(Br)cc(NC(=O)CC2CCC2)c1=O | 103%
33 | CC(C)CO[C@H]1CN(S(=O)(=O)c2cn(C)cn2)[C@@H]2CCCO[C@H]12 | 1.01%
34 | O=C(C1CCOCC1)N1CCO[C@H]2[C@H](Oc3cccnc3)CC[C@@H]21 | 9.68%
